This note sets out measurements from PubChem BioAssay AID1159580 (chemical genetic matrix, 2015).

A short description of the assay: chemical genetic growth profiling, strain panel (AID 1159580).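 Further: tested at 20 µM; growth read once vehicle control cultures reached saturation at 30 °C; 1 = growth at the plate median or of vehicle wells.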 The conditions noted are these: growth OD.
[1] abbreviates: S. cerevisiae deletion strains, locus YAL013W, strain DEP1, stronger effect = lower value.
Where [2] appears, read: S. cerevisiae deletion strains, locus YAL040C, strain CLN3, stronger effect = lower value.
[3] abbreviates: S. cerevisiae deletion strains, locus YCL061C, strain MRC1 (second series), stronger effect = lower value.
[4] abbreviates: S. cerevisiae deletion strains, locus YDR150W, strain NUM1, stronger effect = lower value.
[5] abbreviates: S. cerevisiae deletion strains, locus YDR363W, strain ESC2, stronger effect = lower value.
The mark [6] stands for this setting: S. cerevisiae deletion strains, locus YER002W, strain NOP16, stronger effect = lower value.
Setting [7] is: S. cerevisiae deletion strains, locus YGR078C, strain PAC10, stronger effect = lower value.
Setting [8] is: S. cerevisiae deletion strains, locus YJR075W, strain HOC1, stronger effect = lower value.
Setting [9] is: S. cerevisiae deletion strains, locus YMR263W, strain SAP30, stronger effect = lower value.
Setting [10] is: S. cerevisiae deletion strains, locus YNL153C, strain GIM3, stronger effect = lower value.
Setting [11] is: S. cerevisiae deletion strains, locus YNL175C, strain NOP13, stronger effect = lower value.
The mark [12] stands for this setting: S. cerevisiae deletion strains, locus YNL197C, strain WHI3, stronger effect = lower value.
Setting [13] is: S. cerevisiae deletion strains, locus YNL224C, strain SQS1, stronger effect = lower value.
The mark [14] stands for this setting: S. cerevisiae deletion strains, locus YOR083W, strain WHI5 (second series), stronger effect = lower value.
Setting [15] is: S. cerevisiae deletion strains, locus YPL055C, strain LGE1, stronger effect = lower value.
The mark [16] stands for this setting: S. cerevisiae deletion strains, locus YGR229C, strain SMI1, stronger effect = lower value.
[17] abbreviates: S. cerevisiae deletion strains, locus YNL128W, strain TEP1, stronger effect = lower value.
The mark [18] stands for this setting: S. cerevisiae deletion strains, locus YNL322C, strain KRE1, stronger effect = lower value.
[19] abbreviates: S. cerevisiae deletion strains, locus YPL241C, strain CIN2, stronger effect = lower value.
[20] abbreviates: S. cerevisiae deletion strains, locus YBR229C, strain ROT2, stronger effect = lower value.
The mark [21] stands for this setting: S. cerevisiae deletion strains, locus YDL101C, strain DUN1, stronger effect = lower value.
[22] abbreviates: S. cerevisiae deletion strains, locus YEL061C, strain CIN8, stronger effect = lower value.
The mark [23] stands for this setting: S. cerevisiae deletion strains, locus YHR030C, strain SLT2, stronger effect = lower value.
[24] abbreviates: S. cerevisiae deletion strains, locus YHR087W, strain rtc3, stronger effect = lower value.
Where [25] appears, read: S. cerevisiae deletion strains, locus YJL187C, strain SWE1, stronger effect = lower value.
[26] abbreviates: S. cerevisiae deletion strains, locus YJR043C, strain POL32, stronger effect = lower value.
[27] abbreviates: S. cerevisiae deletion strains, locus YLR039C, strain RIC1, stronger effect = lower value.
The mark [28] stands for this setting: S. cerevisiae deletion strains, locus YLR058C, strain SHM2 (second series), stronger effect = lower value.
Setting [29] is: S. cerevisiae deletion strains, locus YLR085C, strain ARP6, stronger effect = lower value.
Setting [30] is: S. cerevisiae deletion strains, locus YLR262C, strain YPT6, stronger effect = lower value.
Setting [31] is: S. cerevisiae deletion strains, locus YML094W, strain GIM5, stronger effect = lower value.
The mark [32] stands for this setting: S. cerevisiae deletion strains, locus YMR219W, strain ESC1, stronger effect = lower value.
Where [33] appears, read: S. cerevisiae deletion strains, locus YNL298W, strain CLA4 (second series), stronger effect = lower value.
Where [34] appears, read: S. cerevisiae deletion strains, locus YNR030W, strain Alg12, stronger effect = lower value.
The mark [35] stands for this setting: S. cerevisiae deletion strains, locus YPR135W, strain CTF4, stronger effect = lower value.

In all, about 5,500 compounds went through this assay and about 2,000 (36%) were called active. Not shown: some 18% with an inconclusive outcome. The list shows a part of the results. Values without a mark were called inactive. No stated cut-off is given here; in the data, active means normalized growth mostly below about 0.91 (no sharp cut-off); inconclusive means no clear call, values can overlap the other calls; inactive means mostly above about 0.92.

For the compound `O=C(O)C1C2CCC(O2)C1C(=O)O` (configuration not stated), the normalized growth by setting is: under setting [1], 1.04; under setting [2], 0.983; under setting [3], 1; under setting [4], 1; under setting [5], 1; under setting [6], 0.996. Also, the normalized growth is 0.985 under setting [7]; 1.02 under setting [8]; 0.995 under setting [9]; 1 under setting [10]; 1.01 under setting [11]; 0.998 under setting [12]. The normalized growth was 1.02 under setting [13], 1.06 under setting [14] and 1.06 under setting [15].
As to `CC1(C(=O)O)C2CCC(O2)C1(C)C(=O)O` (configuration not stated), the normalized growth by setting is: under setting [2], 0.902; under setting [3], 0.984; under setting [5], 0.982; under setting [6], 0.914 (active); under setting [7], 0.985; under setting [16], 1. Also, the normalized growth under setting [8] was 1.03; the normalized growth under setting [17] was 0.943; the normalized growth under setting [10] is 0.886; the normalized growth under setting [11] is 0.904 (active); the normalized growth under setting [12] is 0.884 (active); the normalized growth under setting [13] is 0.914 (active). Besides, the normalized growth under setting [18] is 0.989, the normalized growth under setting [14] was 0.833 (active), the normalized growth under setting [15] was 1.04 and the normalized growth under setting [19] was 0.97.
As for `CCOC(=O)COc1nc(-c2cccs2)cc(C(F)(F)F)c1C#N`, the normalized growth runs as follows: under setting [1], 0.995; under setting [20], 0.97; (S. cerevisiae deletion strains, locus YCL061C, strain MRC1, stronger effect = lower value) 1; under setting [21], 0.963; under setting [4], 0.975; under setting [22], 0.975. Moreover, the normalized growth under setting [7] was 0.978; the normalized growth under setting [16] is 0.989; the normalized growth under setting [23] is 0.827; the normalized growth under setting [24] was 0.961; the normalized growth under setting [25] was 0.966; the normalized growth under setting [26] was 1.01. The normalized growth reads like this: under setting [8], 0.979; under setting [27], 0.946; under setting [28], 0.972; under setting [29], 0.949; under setting [30], 0.991; under setting [31], 0.922. For the same compound, the normalized growth is 0.988 under setting [32]; 1.04 under setting [9]; 0.982 under setting [17]; 0.98 under setting [10]; 0.932 under setting [33]; 0.98 under setting [18]. For the same compound, the normalized growth was 0.967 under setting [34]; 0.971 under setting [15]; 1.08 under setting [19]; 0.943 under setting [35]; 0.965 (S. cerevisiae strains, strain wild type, stronger effect = lower value).
Consider `CCOC(=O)c1cc(C)nc(Sc2ccccc2)c1C#N`, for which the normalized growth was 0.931 (active) under setting [1]; 0.889 (active) under setting [20]; 0.897 (active) under setting [21]; 0.852 under setting [4]; 0.917 under setting [22]; 0.763 (active) under setting [7]. Also, the normalized growth was 0.841 under setting [23]; 0.787 (active) under setting [24]; 0.854 (active) under setting [25]; 0.91 (active) under setting [26]; 0.573 (active) under setting [8]; 0.898 (active) (S. cerevisiae deletion strains, locus YKL190W, strain CNB1, stronger effect = lower value). The normalized growth is, setting by setting: under setting [27], 0.895; under setting [28], 0.858 (active); under setting [29], 0.787; under setting [30], 0.86; under setting [31], 0.917; under setting [32], 0.877 (active). In addition, the normalized growth is, setting by setting: under setting [9], 0.907 (active); (S. cerevisiae deletion strains, locus YMR307W, strain GAS1, stronger effect = lower value) 0.754; under setting [10], 0.916 (active); under setting [33], 0.785 (active); under setting [18], 0.885 (active); under setting [34], 0.746 (active). In addition, the normalized growth is, setting by setting: under setting [15], 0.844; under setting [19], 0.83 (active); under setting [35], 1.12.
